From PubChem BioAssay
Hits are enriched below; roughly 4.3% of the tested compounds scored in any of these assays.
HGIII-sPLA2 inh = Blocks human group III sPLA2 activity; 0.56% of 370,000 active; inhibition, % at 12.2 µM; QFRET BODIPY PC-A2 liposome hydrolysis, fluorescence;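 active means inhibition above mean plus 3 SD of compounds lying within the high and low control bounds, cut at about 19% in these data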;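 further: 0% = median of test compound wells and 100% = no enzyme DMSO wells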
ADAM10 inh = inhibitors of human ADAM10; O14672; AID 720582; recombinant ADAM10, EDANS/DABCYL FRET peptide cleavage, 3 h; inhibition, % at 7 µM; 0.62% of 370,000 active;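 active means inhibition above a per-campaign cutoff equal to the mean of compounds falling between control-based bounds plus 3 SD, cut at about 20% in these data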;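 further: 0% = DMSO wells while the 100% control is not disclosed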
GRIN3A LBD mod = NR3A (human) ligand-binding domain modulation | 2.5% of 340,000 active | Tm shift relative to glycine control, % at 25 µM | NR3A LBD differential scanning fluorimetry, Tm shift; 0% = protein alone, 100% = glycine-bound protein;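 active means melting temperature shift of at least 10% of the positive control shift, at one fixed dose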
ADAM17 inh = inhibitors of human ADAM17; AID 720648; P78536; recombinant ADAM17, EDANS/DABCYL FRET peptide cleavage; 0.83% of 370,000 active; inhibition, % at 6.95 µM;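 active means inhibition above the mean of compounds lying between control limits plus 3 SD, set per campaign, cut at about 8.5% in these data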;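 further: 0% = DMSO-only wells as the low control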
FAS TE block = blocks the thioesterase domain of human fatty acid synthase; recombinant FAS-TE, OMFH fluorogenic substrate, fluorescence endpoint; inhibition, % at 15 µM; 0.67% of 360,000 active;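 active means compounds whose normalised, plate-corrected inhibition of enzyme fluorescence in the single-dose primary screen is 50% or more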;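 further: 0% = DMSO with enzyme and 100% = substrate without enzyme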
Target sequence (P49327 whole entry, looked up, the tested form may be a part): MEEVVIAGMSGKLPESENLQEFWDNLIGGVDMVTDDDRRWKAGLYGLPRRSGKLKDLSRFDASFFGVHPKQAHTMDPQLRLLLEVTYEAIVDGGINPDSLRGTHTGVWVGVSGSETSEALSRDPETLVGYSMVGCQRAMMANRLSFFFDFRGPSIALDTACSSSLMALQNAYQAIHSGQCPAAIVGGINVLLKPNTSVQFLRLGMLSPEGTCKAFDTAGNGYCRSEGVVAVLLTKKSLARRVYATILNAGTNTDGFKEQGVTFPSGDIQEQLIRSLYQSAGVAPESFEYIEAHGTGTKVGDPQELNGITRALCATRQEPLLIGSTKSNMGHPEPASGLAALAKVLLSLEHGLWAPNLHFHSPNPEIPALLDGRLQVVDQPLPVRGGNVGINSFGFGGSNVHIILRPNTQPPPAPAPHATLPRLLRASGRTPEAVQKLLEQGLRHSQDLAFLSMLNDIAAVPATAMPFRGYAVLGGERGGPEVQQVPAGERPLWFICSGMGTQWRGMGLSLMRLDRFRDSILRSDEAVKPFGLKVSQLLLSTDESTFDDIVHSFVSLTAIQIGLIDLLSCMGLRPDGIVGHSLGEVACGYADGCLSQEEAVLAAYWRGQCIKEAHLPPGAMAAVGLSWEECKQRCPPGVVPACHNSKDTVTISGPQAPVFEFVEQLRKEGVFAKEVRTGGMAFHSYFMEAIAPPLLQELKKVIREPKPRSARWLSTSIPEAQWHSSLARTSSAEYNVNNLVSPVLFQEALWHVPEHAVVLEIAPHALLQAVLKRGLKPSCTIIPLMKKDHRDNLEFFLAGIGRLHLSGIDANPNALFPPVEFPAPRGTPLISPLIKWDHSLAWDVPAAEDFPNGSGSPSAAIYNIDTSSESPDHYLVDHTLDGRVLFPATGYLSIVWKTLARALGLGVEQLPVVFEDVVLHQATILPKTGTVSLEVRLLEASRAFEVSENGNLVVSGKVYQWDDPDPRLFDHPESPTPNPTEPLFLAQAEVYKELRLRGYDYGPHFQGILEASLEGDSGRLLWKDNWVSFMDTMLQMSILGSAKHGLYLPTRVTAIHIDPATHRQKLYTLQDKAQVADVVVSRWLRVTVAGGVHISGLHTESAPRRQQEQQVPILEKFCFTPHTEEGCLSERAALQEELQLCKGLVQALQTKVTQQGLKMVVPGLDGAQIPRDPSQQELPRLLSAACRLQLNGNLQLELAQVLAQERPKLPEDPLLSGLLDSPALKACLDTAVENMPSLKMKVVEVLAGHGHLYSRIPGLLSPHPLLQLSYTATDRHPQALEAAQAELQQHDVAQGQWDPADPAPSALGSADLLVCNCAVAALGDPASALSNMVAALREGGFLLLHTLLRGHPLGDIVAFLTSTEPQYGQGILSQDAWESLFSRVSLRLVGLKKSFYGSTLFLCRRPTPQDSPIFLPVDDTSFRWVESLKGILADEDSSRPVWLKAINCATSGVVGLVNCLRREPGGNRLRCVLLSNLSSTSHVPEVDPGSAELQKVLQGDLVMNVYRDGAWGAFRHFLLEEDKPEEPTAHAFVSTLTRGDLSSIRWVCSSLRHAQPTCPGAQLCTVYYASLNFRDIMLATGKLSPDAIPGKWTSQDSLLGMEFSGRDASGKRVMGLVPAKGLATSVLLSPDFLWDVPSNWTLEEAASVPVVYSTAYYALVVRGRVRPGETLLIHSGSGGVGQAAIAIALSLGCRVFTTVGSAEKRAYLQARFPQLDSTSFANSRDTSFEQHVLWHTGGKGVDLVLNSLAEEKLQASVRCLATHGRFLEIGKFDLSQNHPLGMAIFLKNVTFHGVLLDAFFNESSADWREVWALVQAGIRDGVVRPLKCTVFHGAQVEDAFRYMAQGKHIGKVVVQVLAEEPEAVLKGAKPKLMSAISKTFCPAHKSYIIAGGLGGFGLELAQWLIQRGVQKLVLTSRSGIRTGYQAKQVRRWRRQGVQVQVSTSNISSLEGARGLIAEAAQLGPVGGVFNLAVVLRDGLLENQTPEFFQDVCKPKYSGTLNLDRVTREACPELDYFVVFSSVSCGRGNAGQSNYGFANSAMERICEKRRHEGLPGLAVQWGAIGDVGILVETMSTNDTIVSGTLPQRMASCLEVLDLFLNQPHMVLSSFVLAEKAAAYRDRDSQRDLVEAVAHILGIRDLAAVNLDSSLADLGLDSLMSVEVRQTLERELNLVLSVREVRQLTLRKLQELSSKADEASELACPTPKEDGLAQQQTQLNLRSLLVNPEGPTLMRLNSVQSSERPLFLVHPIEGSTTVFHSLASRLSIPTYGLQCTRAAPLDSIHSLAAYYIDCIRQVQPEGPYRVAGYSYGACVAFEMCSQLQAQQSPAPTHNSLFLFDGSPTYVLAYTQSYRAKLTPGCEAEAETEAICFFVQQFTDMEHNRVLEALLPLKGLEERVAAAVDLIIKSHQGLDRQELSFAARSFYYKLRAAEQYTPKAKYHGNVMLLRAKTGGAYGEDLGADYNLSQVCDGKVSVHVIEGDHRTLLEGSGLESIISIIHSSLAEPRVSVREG
The depositor's hits bear a star; . = no result given.

SMILES	HGIII-sPLA2 inh	ADAM10 inh	GRIN3A LBD mod	ADAM17 inh	FAS TE block
CN(N=Cc1ccc2c(c1)OCO2)C(=O)c1ccccc1N	3	-8	.	-2	.
Cc1cc(Cl)ccc1NC(=S)N1CCOCC1	2	-3	-5	0	-6
CCCCCCCCN1C(=O)[C@@H](CC(=O)NCCc2ccccc2OC)C[C@@]2(C(=O)OC)C1=C[C@H](C(C)(C)C)O[C@@H]2C	5	-5	.	-2	.
COc1cccc(C(=O)Nc2ccc(-c3nnc(-c4ccco4)o3)cc2)c1	-26	-91	10*	-42	20
CCOc1ccc(CCNC(=O)c2nnn(CC(=O)Nc3ccccc3C)c2N)cc1OCC	-3	3	12*	-4	-14
COC(=O)C1=C(C)N(CCc2ccccc2)C(=O)/C1=C\c1ccco1	0	-4	19*	-2	3
COC(=O)c1cccc(NC(=O)c2ccc(OC)c(Cl)c2)c1	-10	9	8	-4	13
C[C@@H]1C[C@H]2O[C@@H]2/C=C\C=C\C(=O)Cc2cc(O)cc(O)c2C(=O)O1	-3	-19	.	-6	.
CCCCCCOc1ccc(N2C(=O)CC(S/C(N)=N/N=C(\C)c3cccs3)C2=O)cc1 (configuration not stated)	-13	6	9	-4	13
Cc1ccc(NC(=O)CN(C)Cc2nc3ccccc3c(=O)[nH]2)c(Br)c1	1	0	2	-4	0
COc1cc(C(=O)Nc2ccc(NC(=O)c3cccc(Cl)c3)nc2)cc(OC)c1OC	-7	2	27*	-1	12
CCOC(=O)c1c(N)sc(C(=O)N(C)C)c1C	3	-6	11*	-4	-4
Cc1ccc(NC(=O)N2N=C(c3ccc(F)cc3)CC2c2ccc(F)cc2)cc1 (configuration not stated)	0	3	19*	3	24
CC(C)CN1C(=O)C[C@@]2(C(=O)N(C)c3ccc(NC(=O)C(F)(F)F)cc32)C1c1ccccc1 (some centres not stated)	8	-5	.	-5	.
CC1CCC2(CC1)CCC2NCc1ccc(Br)cc1 (configuration not stated)	4	5	.	0	.
Nc1nnc(-c2cn(-c3ccccc3)nc2-c2ccc(Cl)cc2)o1	-8	-3	25*	-3	1
CCOC(=O)Cc1nc(N2CCN(Cc3cccc4c3OCO4)CC2)c2c(C)c(C(=O)OCC)sc2n1	-10	-8	.	0	.
CCC[C@H]1[C@@H](OC(=O)NCc2ccc(OC)cc2)CC[C@@]23CCCN2C(=O)CCC[C@@H]13	5	3	.	1	.
COc1ccc(/C=N/NC(=O)c2cc(-c3ccc4c(c3)OCO4)n[nH]2)cc1OC	-4	-8	25*	-3	-4
C#CCOCCOCCOCCNc1nc(N2CCN(C(=O)CCCCCCCCCCNC(=O)[C@H]([C@@H](C)CC)n3cc(CCCCCN)nn3)CC2)nc(N2CCN(C(=O)CCCCCCCCCCNC(=O)[C@H](CO)n3cc(CCCCCN)nn3)CC2)n1	.	.	28*	.	-31
O=C(NCCC(=O)N1CCN(S(=O)(=O)c2ccc(Cl)cc2)CC1)Nc1ccccc1	-4	4	1	-1	1
C/C(=N\N=C(/N)SC1CC(=O)N(c2ccc(Cl)c(Cl)c2)C1=O)c1cccs1 (configuration not stated)	-19	-3	34*	-2	44
COC(=O)c1cc2c(c3c4cc(OC)ccc4n(S(=O)(=O)c4ccc(OC)cc4)c13)C(=O)N(Cc1ccc(C(F)(F)F)cc1)C2	-1	-9	.	-2	.
CN(Cc1ccccc1)C(=O)c1ccc(NC(=O)Cc2ccc(NC(=O)C3CCN(C(=O)C4CC4)CC3)cc2)cc1	-7	-4	.	1	.
N#C/C(=N\Nc1ccc(S(=O)(=O)N2CCc3ccccc32)cc1)C(N)=S	-55	10	23*	5	13
SMILES	HGIII-sPLA2 inh	ADAM10 inh	GRIN3A LBD mod	ADAM17 inh	FAS TE block
Cc1ccc2nc(NC(=O)c3ccc4ncsc4c3)sc2c1	0	-82	18*	-11	1
COC(=O)c1ccccc1S(=O)(=O)NC(=O)[C@H]1O[C@@H](n2ccc(=O)[nH]c2=O)[C@H](O)[C@@H]1O	5	-7	.	1	.
COc1ccc(C(=O)Nc2ncccc2C)cc1S(=O)(=O)N1CCCc2ccccc21	5	-9	0	-6	-3
Cc1ccc(NC(=O)[C@@H]2CCCN2S(=O)(=O)c2cccc3cccnc23)c(C)c1	3	1	.	0	.
Cc1[nH]c2ccccc2c1/C=N/Nc1ccc([N+](=O)[O-])cc1S(=O)(=O)Nc1ccc(Cl)cc1	1	-8	9	0	17
O=C(CO/N=C/c1cccc([N+](=O)[O-])c1)Nc1ccc2ccccc2c1	-15	13	13*	6	22
CC(C)=CCc1c(O)cc2c(=O)c3ccc(O)cc3oc2c1O	-35	8	25*	4	-30
CC(=O)Nc1ccc(C2=NN(c3ccccc3)C(c3ccccc3)C2)cc1 (configuration not stated)	-2	-262	-8	-126	24
N#C/C(=C\c1ccccc1[N+](=O)[O-])c1nc(C2CC2)cs1	18	2	16*	4	24
